Screening data (PubChem BioAssay)
KB-3-1 cytotox: qHTS assay for MDR1-selective chemotherapeutics: Primary screen using the parental adenocarcinoma cell KB-3-1. KB-3-1 viability, CellTiter-Glo ATP luminescence, 72 h. Potency, µM (top dose mostly 46.1 µM), actives largely listed as cytotoxic. hit rate 1.4% among 400,000. AID 1347075, 2019; further: potency means the concentration at half of the fitted maximal effect; on the % scale 0 is the no-effect control and ±100 the full control effect; nearly all actives have a fitted effect of over 60% in size
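Using CellTiter-Glo luminescence, growth of non-resistant KB-3-1 adenocarcinoma cells is assessed 72 h after pin-tool compound addition at 37 °C. Normalized responses across the concentration series yield fitted curves.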
KB-V1 MDR tox: qHTS assay for MDR1-selective chemotherapeutics: Primary screen using the drug-selected MDR subline cells KB-V1; KB-V1 MDR cells viability, CellTiter-Glo, 72 h; Potency, µM (top dose mostly 46.1 µM), most hits filed as cytotoxic; hit rate 3.4% among 400,000; AID 1347076, 2019; further: potency means the concentration at half of the fitted maximal effect; on the % scale 0 is the no-effect control and ±100 the full control effect; nearly all actives have a fitted effect of over 60% in size
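Following 72 h at 37 degrees C with compound, KB-V1 cell viability was read by CellTiter-Glo luminescence, medium being phenol-red-free DMEM plus 10% FBS; concentration-response parameters came from normalized, curve-fitted qHTS data.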
KCNH2 3.1 inh: qHTS for Inhibitors of KCHN2 3.1: Mutant qHTS. U2OS KCNH2 3.1, thallium flux FluxOr; hits give low values. activity change, % (tested at about 1.8 µM). hit rate 0.95% among 340,000. AID 720553, 2013;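 active means maximum activity change below -70%; inconclusive means maximum activity change from -70% to -50%; inactive means maximum activity change above -50%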;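 further: thallium influx rate constant from kinetic fluorescence after stimulation buffer; on the % scale 0 is the no-effect control and ±100 the full control effect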
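Thallium flux via FluxOr fluorescence (Red40 quencher, 45 min loading) in U2OS cells virally expressing the KCNH2 3.1 isoform (1.77 x 10^8 /mL virus, overnight at 37 C). Rate constants from 2-min kinetic reads post-stimulation, normalised to positive and negative controls.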
hERG WT inh: qHTS for Inhibitors of KCHN2 3.1: Wildtype qHTS. Voltage-gated inwardly rectifying potassium channel KCNH2 (Homo sapiens), Q12809. U2OS, BacMam KCNH2, thallium flux FluxOr; hits give low values. activity change, % at 1.84 µM. hit rate 0.37% among 340,000. AID 720551, 2013;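 active means maximum activity change below -70%; inconclusive means maximum activity change between -70% and -50%; inactive means maximum activity change above -50%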; further: on the % scale 0 is the no-effect control and ±100 the full control effect
Target sequence (Q12809 whole entry, looked up): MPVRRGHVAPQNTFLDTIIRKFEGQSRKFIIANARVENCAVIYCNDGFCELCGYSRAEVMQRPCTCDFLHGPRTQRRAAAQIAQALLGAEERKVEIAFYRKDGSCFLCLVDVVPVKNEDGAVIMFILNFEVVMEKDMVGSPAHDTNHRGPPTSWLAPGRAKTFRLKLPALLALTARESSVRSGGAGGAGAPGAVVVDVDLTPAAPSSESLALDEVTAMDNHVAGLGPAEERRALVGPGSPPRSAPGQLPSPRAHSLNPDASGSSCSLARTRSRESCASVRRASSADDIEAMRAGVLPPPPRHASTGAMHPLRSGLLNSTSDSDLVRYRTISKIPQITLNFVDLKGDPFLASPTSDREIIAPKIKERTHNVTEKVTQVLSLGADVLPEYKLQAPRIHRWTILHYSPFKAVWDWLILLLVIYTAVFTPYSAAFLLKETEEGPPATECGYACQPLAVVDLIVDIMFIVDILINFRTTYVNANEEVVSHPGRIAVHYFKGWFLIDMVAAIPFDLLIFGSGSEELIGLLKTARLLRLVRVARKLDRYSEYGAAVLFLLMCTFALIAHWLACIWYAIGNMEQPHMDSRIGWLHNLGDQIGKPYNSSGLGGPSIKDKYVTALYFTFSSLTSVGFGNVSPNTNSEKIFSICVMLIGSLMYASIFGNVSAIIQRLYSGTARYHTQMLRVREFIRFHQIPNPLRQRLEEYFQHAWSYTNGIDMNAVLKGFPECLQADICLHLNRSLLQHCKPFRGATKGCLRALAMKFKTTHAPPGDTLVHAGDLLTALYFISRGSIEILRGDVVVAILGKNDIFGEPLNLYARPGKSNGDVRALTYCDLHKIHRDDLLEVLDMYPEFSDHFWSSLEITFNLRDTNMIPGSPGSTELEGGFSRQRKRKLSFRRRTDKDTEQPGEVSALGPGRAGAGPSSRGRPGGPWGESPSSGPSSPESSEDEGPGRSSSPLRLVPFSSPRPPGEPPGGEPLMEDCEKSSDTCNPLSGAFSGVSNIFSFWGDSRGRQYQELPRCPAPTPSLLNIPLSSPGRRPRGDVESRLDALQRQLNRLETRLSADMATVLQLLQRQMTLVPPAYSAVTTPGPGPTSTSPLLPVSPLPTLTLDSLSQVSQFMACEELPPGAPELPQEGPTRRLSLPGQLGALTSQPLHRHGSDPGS
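U2OS cells were transduced with wild-type KCNH2 virus (2.03 x 10^8 / mL) for 4 h at room temperature, then cultured overnight at 37 C. Thallium flux was read with FluxOr dye. Rate constants were normalized to DMSO controls.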
SW480 rereplic: A quantitative high throughput screen for small molecules that induce DNA re-replication in SW480 colon adenocarcinoma cells | SW480 DNA re-replication, Hoechst DNA content imaging, 48 h | Potency, µM (doses to about 46.1 µM), inactives show at the highest dose re-replication activation, hits mostly activators | hit rate 1.8% among 340,000; further: potency means the concentration at half of the fitted maximal effect; % of control where 0% means no effect; nearly all actives have a fitted effect of over 55% in size
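250 cells/well; 23 nL cpd via pin tool; 48 hr, 37 C, 5% CO2; Hoechst 40 min; imager read of total nuclear intensity, ex 405/em 500-530 nm.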
MCF10A rereplic: A quantitative high throughput screen for small molecules that induce DNA re-replication in MCF 10a normal breast cells. MCF 10A DNA re-replication, Hoechst nuclear intensity, 48 h. Potency, µM (doses to about 46.1 µM), for inactives: at the highest dose activity, positive = re-replication, most hits filed as activators. hit rate 2.9% among 350,000. AID 624296, 2012; further: potency means the concentration at half of the fitted maximal effect; % of control where 0% means no effect; nearly all actives have a fitted effect of over 50% in size
Active calls of the source: *; i = inactive; ? = inconclusive; . = no result given. Only some compounds are listed: those with a hit (about 7.6% of all), similar ones and a draw of the others. Unless noted, the call rests on the fitted dose curve; in most records, active means well fitted curve in the direction sought with a large enough effect; inconclusive means small, poorly fitted or top-dose-only effect, or another doubt; inactive means no such curve, though single readings can be large; an effect the other way counts as inactive or inconclusive.

SMILES	KB-3-1 cytotox	KB-V1 MDR tox	KCNH2 3.1 inh	hERG WT inh	SW480 rereplic	MCF10A rereplic
CC(C)Cc1nc2oc3c(NCc4cccnc4)ncnc3c2c2c1CCC2	i	?	-13	-10	-20%	-1%
CCOc1ccc(C2NC(=O)NC(C)=C2C(=O)OCc2ccccc2)cc1 (configuration not stated)	?	?	6	6	?	21µM*
Cc1cccc2sc(NC(=O)C3c4ccccc4Oc4ccccc43)nc12	i	?	-39	-11	?	6.5µM*
CCCCN1CC(N2CCN(Cc3ccccc3)CC2)CS1(=O)=O (configuration not stated)	i	i	.	.	.	.
Cc1ccccc1-c1nc(CN2CCC(C(=O)NC3CCCCC3)CC2)c(C)o1	i	i	6	37	-13%	-1%
Cc1cccc(NC2=C(Cl)C(=O)OC2OC(=O)c2ccco2)c1 (configuration not stated)	i	i	-13	4	4.6µM*	?
CC(C)CN1C(=O)CSCC1(C)C(=O)NCc1ccccc1 (configuration not stated)	i	i	.	.	.	.
CN1CCN(Cc2nc(N)nc(Nc3ccc4c(c3)OCCO4)n2)CC1	i	i	0	12	-15%	1%
CCn1c(C)c(C2=CCN(S(=O)(=O)c3ccccc3)CC2)c2ccccc21	?	10µM*	3	3	?	?
COc1ccc(S(=O)(=O)Nc2cc(OC)c(NC(=O)c3ccco3)cc2OC)cc1	i	i	1	6	8%	1%
CCCCCCN[C@H]1CCC2C3CC=C4C[C@@H](O)CC[C@]4(C)C3CC[C@@]21C (some centres not stated)	?	?	-4	11	8.2µM*	?
CCOCCCN(C)C1CCN(C(=O)c2oc3ccccc3c2NC(=O)COc2ccc(F)cc2)CC1	i	i	-100*	-42	?	?
COc1cccc(C(c2c(N)[nH]c(=S)[nH]c2=O)c2c(N)[nH]c(=S)[nH]c2=O)c1	i	i	21	3	5.2µM*	-9%
CCCCC(=O)NC(Nc1cc(C)ccn1)(C(=O)OCC)C(F)(F)F (configuration not stated)	i	i	0	-3	-3%	-1%
COc1ccc(-c2cc(C(=O)OCC(=O)c3c(N)n(C)c(=O)n(C)c3=O)c3ccccc3n2)cc1	i	i	-8	-12	-26%	9%
COCCCNC(=O)C1CCC(CNS(=O)(=O)c2ccc3c(c2)N(C(C)=O)CCO3)CC1 (configuration not stated)	i	i	14	10	-1%	8%
CCCC(=O)Nc1nc2ccc(OC)cc2s1	i	i	-8	-12	-3%	9%
Cc1cc(O)c(C(C)C)cc1C1(c2cc(C(C)C)c(O)cc2C)OC(=O)c2ccccc21	?	?	1	-3	?	9.2µM*
CCOC(=O)c1c(/N=C/N(C)C)sc(C)c1C	i	i	16	-6	-7%	1%
CCN1CCN(c2nc3ccccc3nc2C(C#N)S(=O)(=O)c2ccc(C)cc2)CC1 (configuration not stated)	?	i	-5	0	-4%	4%
CCc1noc(C)c1C(=O)N(CC)CC(=O)NCc1ccc(Cl)cc1	i	i	11	-4	-9%	1%
CCN(CC)C(=O)Cn1c(=O)cc(C)c2c(C)nn(C)c21	i	i	.	.	.	.
CCOC(=O)C1=C(C)OC(N)=C(C#N)C1c1cc2c(cc1[N+](=O)[O-])OCO2 (configuration not stated)	i	i	-1	-7	-24%	1%
CC1=C(C(=O)OCc2ccc(C)cc2)C(c2ccccc2F)CC(=O)N1 (configuration not stated)	i	i	.	.	.	.
Cc1c(Cl)cccc1NC(=S)NCCc1ccc(Cl)cc1	?	i	-38	0	13µM*	16%
SMILES	KB-3-1 cytotox	KB-V1 MDR tox	KCNH2 3.1 inh	hERG WT inh	SW480 rereplic	MCF10A rereplic
O=C(CNC(=O)c1cc(-c2ccccc2)nn1-c1ccccc1)Nc1ccccc1Br	i	i	11	-2	-24%	12µM*
CCc1ccc2nc(SCC(=O)N(CC)CC)c(C#N)cc2c1	i	13µM*	0	1	1%	?
CCSC1=NC2(CCCCC2)Nc2sc3c(c21)CCCC3	?	i	10	-8	?	?
Cn1cc(/C=N/n2cnc3sc4c(c3c2=O)CCCC4)c2ccccc21	?	21µM*	-6	-3	18µM*	?
O=C(Nc1ccccc1Cl)C1CCN(Cc2cnn(-c3ccccc3)c2-n2cccc2)CC1	18µM*	23µM*	-15	36	13%	?
CCn1c(/C=C/c2cccc([N+](=O)[O-])c2)nc2ccccc2c1=O	?	21µM*	3	1	3%	15%
COc1cccc(C(=O)Nc2ccc(-c3nc4ccccc4[nH]3)cc2)c1	i	i	.	.	.	.
Cc1nonc1NC(=O)CSc1nc2ccccc2o1	i	i	-20	-5	-14%	-3%
Cc1ccc(C(=O)NCC(=O)N2CCc3ccccc3C2)cc1C	i	i	19	-1	-9%	2%
c1ccc(CN2CCC(Nc3ncnc4sccc34)CC2)cc1	i	i	-13	-5	4%	-5%
O=C(NCC(c1ccco1)N1CCCC1)c1cccc(S(=O)(=O)Nc2ccc(Br)cc2)c1 (configuration not stated)	.	.	1	5	9%	?
CN1CCN(C(=O)/C(=C/c2cn(S(=O)(=O)N(C)C)c3ccccc23)NC(=O)c2ccccc2Cl)CC1	i	?	-16	-14	11%	-1%
O=S(=O)(c1ccc2nc(-c3ccccc3)[nH]c2c1)N1CCN(c2cccc(Cl)c2)CC1	i	i	1	0	?	?
Cc1ccc(-c2cn(-c3cccc(Cl)c3)c(S(=O)(=O)CC(=O)Nc3cccc(C)c3)n2)cc1	i	?	.	.	.	.
Clc1ccc(COn2c(-c3ccc(Cl)cc3)nc3ccccc32)cc1	i	18µM*	-21	12	?	16µM*
COc1ccc(-c2nnc(SCc3nnc(-c4cccs4)o3)n2CC2CCCO2)cc1 (configuration not stated)	i	4.6µM*	0	-3	-1%	-9%
